ATXN2 expr inh: inhibitors of ATXN2 expression. Potency, µM (titrated, usually from 57 µM), most hits filed as inhibitors. HEK-293 ATXN2-luciferase reporter, luminescence, 24 h. 360,000 compounds, 0.72% hits; also: nearly all actives have a fitted effect of over 55% in size
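ATXN2-luciferase reporter cells (luciferase flanked by upstream and downstream ATXN2 gene portions) were treated 24 h at 37 °C with compounds at up to 57 uM. SteadyGlo luminescence gave expression; GF-AFC fluorescence gave viability.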
DRD3 antagonist: blocks the human D3 dopamine receptor; P35462; D3R cells, DiscoveRx beta-arrestin luminescence, antagonist mode; stronger effect = lower value; max response, negative = inhibition, %; 360,000 compounds, 2.5% hits; AID 652054; in the data active = max response below about -50%; inconclusive = no clear call, values can overlap the other calls
Target sequence (P35462 whole entry, looked up): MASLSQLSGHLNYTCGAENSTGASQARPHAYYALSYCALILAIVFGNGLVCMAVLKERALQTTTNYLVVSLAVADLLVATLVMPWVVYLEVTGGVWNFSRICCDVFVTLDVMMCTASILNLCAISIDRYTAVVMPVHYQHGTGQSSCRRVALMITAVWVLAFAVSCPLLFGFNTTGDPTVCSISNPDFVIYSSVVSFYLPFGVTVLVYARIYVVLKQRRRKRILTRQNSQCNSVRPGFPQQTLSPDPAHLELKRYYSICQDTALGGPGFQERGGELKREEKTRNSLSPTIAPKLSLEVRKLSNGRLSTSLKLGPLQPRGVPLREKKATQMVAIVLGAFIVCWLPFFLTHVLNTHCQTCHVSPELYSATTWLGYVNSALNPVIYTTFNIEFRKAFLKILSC
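Cells expressing the human receptor were seeded at 1500 cells/well, incubated overnight at 37 degrees C in 5% CO2, then exposed to library compounds with dopamine controls for 90 minutes at 37 degrees C before luminescent detection.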
TGFb inhibitor: blocks TGF-b signaling | 410,000 compounds, 1.2% hits | HepG2 CAGA-GFP TGF-b/SMAD3 reporter, GFP fluorescence, 18 h; TGF-beta stimulated, 500 pg/mL final | Potency, µM (top dose mostly 46.1 µM), usual class: inhibitors | AID 588855; also: nearly all actives have a fitted effect of over 65% in size
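Cell-based qHTS in HEPG2 carrying a CAGA-GFP Smad reporter; compounds added before 500 pg/mL final TGF-beta, 18 h incubation at 37 degrees C, GFP fluorescence quantified per cell by imaging cytometry.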
DRD3 agonist: D3 dopamine receptor (human) agonism | D3R DiscoveRx beta-arrestin cells, luminescence, 90 min | P35462 | max activation, % | 410,000 compounds, 0.58% hits | AID 652048; in the data active = max activation above about 30%
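Cells at 1500/well, incubated overnight, then treated with pinned compounds (dopamine as control) for 90 min at 37 degrees C. DiscoveRx reagent added for 30 - 60 minutes at room temperature; luminescence read.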
ATXN viability: reduces viability in counter-screen for ATXN expression inhibitors. S2 cells (HEK-293 line with an ATXN2-luciferase reporter) viability, CellTiter-Fluor protease fluorescence, 24 h. Potency, µM (doses to about 56.7 µM), hits mostly cytotoxic. 400,000 compounds, 0.49% hits. AID 651635; also: nearly all actives have a fitted effect of over 40% in size
HepG2 viability: counter-screen for TGF-b inhibitors: cytotoxicity in HepG2 cells; HepG2 CAGA-GFP viability, ATP luminescence, 18 h; Potency, µM (series often up to 46.1 µM), usual class: cytotoxic; 410,000 compounds, 0.76% hits
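HepG2 CAGA-GFP cells (1000/well, DMEM with 1% FBS) received compound, then TGF-beta at 500 pg/mL final, and were incubated 18 hours at 37 degrees C. Viability was read by CellTiter-Glo luminescence. Media-only wells were set as complete cell-killing and DMSO as no toxicity.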
Of the large screens only hits and unclear results are named; the others gave an inactive call; ! = repeats disagree. This is a sample that favours compounds with a hit; in the whole collection about 4.8% have one here. Unless noted, calls follow the shape of the dose curve; as a rule, active = well fitted curve in the direction sought with a large enough effect; inconclusive = small, poorly fitted or top-dose-only effect, or another doubt; inactive = no such curve, though single readings can be large; an effect the other way counts as inactive or inconclusive.

FC(F)(F)c1nc2nc(Cl)c(Cl)nc2[nH]1	ATXN viability inconclusive (no result: ATXN2 expr inh)
COc1ccc(NC(=O)Cn2ccn(Cc3ccccc3)c(=O)c2=O)cc1Cl	none (no result: ATXN2 expr inh, DRD3 antagonist, ATXN viability)
C[C@H](CO)N1C[C@H](C)[C@@H](CN(C)C(=O)Nc2ccccc2)Oc2ccc(NC(=O)Nc3ccc4c(c3)OCO4)cc2C1=O	none
COc1ccc(OCC#CCNC(C)(C)C)cc1	DRD3 antagonist -69
Cc1[nH]n(-c2ccccc2)c(=O)c1C1(C(F)(F)F)C(=O)N(c2ccc(F)cc2)C2=C1C(=O)CC(C)(C)C2 (configuration not stated)	DRD3 antagonist -70.6
CC[C@H](C)Cc1cn([C@@H](CCCN=C(NC(=O)OC(C)(C)C)NC(=O)OC(C)(C)C)C(=O)NCCCCCCCCCCC(=O)N2CCN(C(=O)OC(C)(C)C)CC2)nn1	ATXN2 expr inh inconclusive, TGFb inhibitor inconclusive, ATXN viability 17.8µM
Cc1cc(C(=O)N2CCN(c3cccc(Cl)c3)CC2)n(-c2ccccc2)n1	none (no result: DRD3 antagonist, TGFb inhibitor, DRD3 agonist, ATXN viability, HepG2 viability)
CC(C)C(O)(C#CCN1CCCCC1)c1ccccc1 (configuration not stated)	DRD3 antagonist -71.4
CC(C)CN(C(=O)COC(=O)C12CC3CC(CC(C3)C1)C2)c1c(N)n(Cc2ccccc2)c(=O)[nH]c1=O	ATXN2 expr inh 14µM, ATXN viability 22µM
Cc1[nH]n(-c2ccc([N+](=O)[O-])cc2)c(=O)c1C=NCC1CCCO1 (configuration not stated)	TGFb inhibitor inconclusive
Cc1cccc(C)c1NC(=O)CN1CCC(Cc2ccccc2)CC1	DRD3 antagonist -69.3
CC1(C)CC(=O)C2=C(C1)Oc1nc3ccccc3cc1C2C(C#N)C#N (configuration not stated)	DRD3 antagonist inconclusive, TGFb inhibitor 11.2µM, ATXN viability inconclusive
COc1cccc(Nc2nc(C(N)CC(C)C)cs2)n1 (configuration not stated)	TGFb inhibitor 11µM, ATXN viability inconclusive
O=C(Nc1c(C(=O)N2CCC(N3CCCCC3)CC2)oc2ccccc12)c1c(F)cccc1F	DRD3 agonist 51!
Cc1cccc(N2CCN(C(=O)C3CCCN(S(=O)(=O)c4cccc5nsnc45)C3)CC2)c1C (configuration not stated)	none (no result: DRD3 antagonist)
O=C(CCl)N(Cc1ccccc1)c1ccccc1	TGFb inhibitor 13µM, HepG2 viability 13µM
CCCCCCCCCOC(=O)C(CC(=O)O)N1CCOCC1 (configuration not stated)	DRD3 antagonist -52
Clc1cccc(-c2ccc(CNCc3ccccn3)o2)c1	none (no result: ATXN2 expr inh)
Cc1cccc(S(=O)(=O)Nc2ccc(-c3nc4ccc(C)cc4s3)cc2)c1	TGFb inhibitor 13µM
CC1(C(=O)Nc2ccc(Cl)c(C(F)(F)F)c2)Cc2c(-c3ccc(C(N)=O)cc3)ccnc2O1 (configuration not stated)	TGFb inhibitor 11µM, ATXN viability inconclusive, HepG2 viability 16µM
Clc1ccc2nc(N3CCNCC3)nc(-c3ccccc3)c2c1	ATXN2 expr inh inconclusive, TGFb inhibitor inconclusive, HepG2 viability 13µM
Cc1ccc(C)c(C(=O)CCC(=O)N2CCN(c3cccc(C(F)(F)F)c3)CC2)c1	TGFb inhibitor 11µM
CCOC(=O)c1c(CSc2ccsc2)n(C)c2cc(Br)c(O)c(CN(C)C)c12	TGFb inhibitor inconclusive, HepG2 viability 10µM (no result: ATXN2 expr inh)
CCCc1cc(C(=O)NNC(=S)NCC)c2ccccc2n1	DRD3 antagonist -56
O=C(c1cn(C2CCCN(Cc3cccc(Oc4ccccc4)c3)C2)nn1)N1CCCC1 (configuration not stated)	none (no result: ATXN2 expr inh, DRD3 antagonist, TGFb inhibitor, DRD3 agonist, HepG2 viability)
Cc1ccccc1NC(=S)NCc1ccc2c(c1)cc(C)n2C	ATXN2 expr inh inconclusive, TGFb inhibitor 11µM, ATXN viability inconclusive
Cc1nnc(NC(=O)c2cccc(S(=O)(=O)N3CC(c4ccccc4)CC3=O)c2)s1 (configuration not stated)	DRD3 agonist 68
O=C(CN(c1ccc(Br)cc1)S(=O)(=O)c1ccc(Cl)c([N+](=O)[O-])c1)NCCc1ccccc1	ATXN viability inconclusive
CCOCCCN(Cc1ccco1)C(=O)c1cc2c(s1)-c1c(C)cccc1OC2	ATXN2 expr inh inconclusive, TGFb inhibitor inconclusive (no result: DRD3 antagonist)
O=C(O)[C@H](O)[C@@H](O)[C@H](O[C@@H]1O[C@H](CO)[C@H](O)[C@H](O)[C@H]1O)[C@H](O)CO	none (no result: DRD3 antagonist, TGFb inhibitor, HepG2 viability)
CCOC(=O)c1c(NC(=O)CN2CCCc3ccccc32)sc(C)c1C	none
CC(=O)Nc1ccc(N(C(=O)Cn2nnc3ccccc32)C(C(=O)NCc2ccccc2)c2ccc(C)cc2)cc1 (configuration not stated)	none (no result: ATXN2 expr inh, DRD3 antagonist, ATXN viability)
CSc1ccccc1OCc1cc(C(=O)N2CCc3c(Cl)cccc3C2)no1	TGFb inhibitor inconclusive, DRD3 agonist 32
O=C(Nc1ccc(Cl)cc1Cl)c1cnn2c1NC(=C1CC1)C=C2C(F)F	none (no result: ATXN2 expr inh, DRD3 antagonist, DRD3 agonist, ATXN viability)
C=CCNc1nc(Nc2ccc(-c3nc4ccccc4o3)cc2)nc(N2CCOCC2)n1	TGFb inhibitor inconclusive, DRD3 agonist 33
Cc1cc2c(c(=O)n1Cc1ccco1)C(c1cccnc1)C(C#N)=C(N)O2 (configuration not stated)	none
COCCCn1c(CCC(=O)O)ccc1-c1cccs1	DRD3 antagonist -54.5
Oc1ccc(CNc2ccc(F)cc2)c2cccnc12	TGFb inhibitor inconclusive
CCOc1ccc(CCNC(=O)CCSCc2ccc(Cl)cc2)cc1OCC	none (no result: ATXN2 expr inh, DRD3 antagonist, ATXN viability)
Cc1cc(C(C)(C)CC(C)(C)C)ccc1OCCOCC[N+](C)(C)Cc1ccccc1	ATXN2 expr inh inconclusive, TGFb inhibitor inconclusive, ATXN viability inconclusive, HepG2 viability 20µM
Cc1cnc(Nc2ccc(OCCN3CCCC3)cc2)nc1Nc1cccc(S(=O)(=O)NC(C)(C)C)c1	none (no result: DRD3 antagonist, TGFb inhibitor, DRD3 agonist, ATXN viability, HepG2 viability)
c1ccc2c(c1)C1=NCCN1c1ccccc1-2	TGFb inhibitor 10µM (no result: ATXN2 expr inh)
CC(C)c1ccc(C2c3c(-c4ccccc4O)n[nH]c3C(=O)N2Cc2ccncc2)cc1 (configuration not stated)	TGFb inhibitor inconclusive, ATXN viability 32µM (no result: DRD3 antagonist)
CC(C)n1c(NCc2ccccc2O)nc2ccccc21	none
CN=c1nc(-c2ccccc2)n(-c2ccccc2)s1	none
O=C(N/N=C/c1ccccc1O)c1ccncc1	ATXN2 expr inh 3.5µM!, ATXN viability inconclusive
Cc1ccc(/C=C/C(=O)N2CCN(c3cccc(C(F)(F)F)c3)CC2)cc1	none
Nc1c(I)cc(I)c(C(=O)N(CCC(=O)O)c2ccccc2)c1I	none (no result: DRD3 antagonist, TGFb inhibitor, DRD3 agonist, HepG2 viability)
COc1cccc(C2(CC(=O)N3CCN(c4ccccn4)CC3)CC(=O)N(C3CCCC3)C2=O)c1 (configuration not stated)	none (no result: ATXN2 expr inh, DRD3 antagonist, TGFb inhibitor, DRD3 agonist, HepG2 viability)
O=C(Nc1ccc(Cl)c(-c2nc3ccccc3[nH]2)c1)c1ccc2c(c1)OCO2	none

Screens from PubChem.
